# Results reported in PubChem BioAssay (NCATS).
# Results filed as inconclusive are left out. Where a call stands in place of a potency, no number is given. The source made the active and inactive calls. The call rests on the fitted dose curve; in most records, active means well fitted inhibition curve with a large enough effect; inconclusive means small, poorly fitted or top-dose-only effect; inactive means no such curve, though single readings can be large or run the other way.
# Test: Counterscreen for APE1 Inhibitors: Fluorescent Dye Displacement Validation Assay (AID 1707)
# Conditions: fluorescent dye displacement from DNA; series mostly up to 57.1 µM
# Text: In order to distinguish true inhibitors of DNA-processing enzymes from promiscuous DNA-binding compounds among screening assay hits, we developed a homogeneous and miniaturized assay based on fluorescent dye displacement test as originally described by Tse and Boger (Accounts of Chemical Research (2004) 37: 61-69). The assay is based on the strong enhancement of fluorescence when Thiazole Orange (ThO) binds to double-stranded DNA: conversely, in the presence of a DNA-binding compound, Thiazole Orange is displaced from the DNA and its fluorescence is reduced.
# Buffer. 50 mM Tris-HCl (pH7.5) containing 50mM NaCl, 2 mM MgCl2, and 0.01% Tween-20.
# Buffer containing 250 nM ThO in columns 3 and 4 as negative control (no dsDNA).
# Reaction mixture: 250 nM ThO and 50 nM dsDNA at final concentration dispensed throughout the plate: in columns 1, 2, 5-48. Column 1 is neutral (100% activity).
# 5''TAMRA- TC ACC FTC GTA CGA CTC
# 3'' AG TGG GAG CAT GCT GAG
# where F denotes tetrahydrofuran.
# Control: Pintool transfer of control compound WB64 (W4761, Sigma-Aldrich) to column 2 of all assay plates as a two-fold 16-point dilution in duplicate (concentration range 5.75 uM - 0.175 nM).
# Four uL of reaction mixtures were dispensed to 1536-well Greiner black solid bottom plates. Compounds (23 nL) were transferred […] in order to measure the endpoint fluorescence using 480 nm excitation and 540 nm emission fluorescence protocol.
# Potency means the concentration at half of the fitted maximal effect.
row,SMILES,Potency
1,CC(CCc1ccccc1)NC(C)C(O)c1ccc(O)cc1 (stereo not given),inactive
2,CC[N+](CC)(CC)CC,inactive
3,NCC1(CC(=O)O)CCCCC1,inactive
4,c1ccc2c(c1)OCC(C1=NCCN1)O2 (stereo not given),inactive
5,COc1ccccc1N1CCNCC1,inactive
6,NCC(CC(=O)O)c1ccc(Cl)cc1 (stereo not given),inactive
7,C=C(C)[C@H]1Cc2c(ccc3c2O[C@@H]2COc4cc(OC)c(OC)cc4[C@@H]2C3=O)O1,inactive
8,Nc1ccncc1,inactive
9,CN1C[C@H](CNC(=O)OCc2ccccc2)C[C@@H]2c3cccc4c3c(cn4C)C[C@H]21,inactive
10,CCn1cc(C(=O)O)c(=O)c2ccc(C)nc21,inactive
11,CNCC(O)c1ccc(O)cc1 (stereo not given),inactive
12,Cc1ncc(CNC(=O)N(CCCl)N=O)c(N)n1,inactive
13,Clc1cccc(N2CCNCC2)c1,inactive
14,COc1ccc(Cc2nccc3cc(OC)c(OC)cc23)cc1OC,inactive
15,CCCN1CCC[C@@H]2Cc3nc(N)ncc3C[C@H]21,inactive
16,CCCC(C)(COC(N)=O)COC(=O)NC(C)C (stereo not given),inactive
17,Fc1ccc(C(OCCN2CCN(CCCc3ccccc3)CC2)c2ccc(F)cc2)cc1,inactive
18,N#CC(C#N)=Cc1ccc(O)c(O)c1,inactive
19,NN=C(N)N,inactive
20,Cc1cccc(C)c1NC1=NCCCS1,inactive
21,CC(=O)[C@H]1CC[C@H]2[C@@H]3CC[C@H]4C[C@H](O)CC[C@]4(C)[C@H]3C(=O)C[C@]12C,inactive
22,O=C1NCN(c2ccccc2)C12CCN(CC1COc3ccccc3O1)CC2 (stereo not given),inactive
23,O=c1[nH]c2ccccc2n1C1CCN(CCCC(c2ccc(F)cc2)c2ccc(F)cc2)CC1,inactive
24,NCC(O)c1ccc(O)cc1 (stereo not given),inactive
25,O=c1[nH]c2ccccc2n1CCCN1CCC(n2c(=O)[nH]c3cc(Cl)ccc32)CC1,inactive
26,c1ccc(C2CC2)c(OCC2=NCCN2)c1,inactive
27,Cc1ccc(S(=O)(=O)N[C@@H](CCCCN)C(=O)CCl)cc1,inactive
28,COC[C@H]1OC(=O)c2coc3c2[C@@]1(C)C1=C(C3=O)C2CCC(=O)[C@@]2(C)C[C@H]1OC(C)=O (stereo not given in full),inactive
29,O=c1c(O)c(-c2ccc(O)c(O)c2)oc2cc(O)cc(O)c12,2510 nM (active)
30,CCC1(C2=NCCN2)Cc2ccccc2O1 (stereo not given),inactive
